Shown are actives, neighbours in structure and some others; about 11% of the full set was active somewhere.
G9a block – G9a (human) methyltransferase inhibition | G9a H3K9 monomethylation, AlphaScreen, 2 h | Potency, µM (series often up to 102 µM), for inactives: at the highest dose activity, negative = inhibition, hits mostly inhibitors | 350,000 tested, 8.8% active; further: potency means the concentration at half of the fitted maximal effect; nearly all actives have a fitted effect of over 75% in size
Target sequence (Q96KQ7 913-1193 limits assumed): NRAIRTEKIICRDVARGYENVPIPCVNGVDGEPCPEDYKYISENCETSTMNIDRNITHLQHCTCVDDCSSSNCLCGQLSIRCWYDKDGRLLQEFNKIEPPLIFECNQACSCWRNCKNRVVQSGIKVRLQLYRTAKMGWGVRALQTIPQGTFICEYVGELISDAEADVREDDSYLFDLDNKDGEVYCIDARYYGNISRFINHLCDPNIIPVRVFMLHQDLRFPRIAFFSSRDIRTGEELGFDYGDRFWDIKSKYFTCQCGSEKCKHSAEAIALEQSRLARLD
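Signal arises when biotinylated H3K9 peptide, once monomethylated, bridges streptavidin donor and antibody-captured acceptor beads. Enzyme at 20 nM was preincubated 15 min with test compounds; peptide 500 nM and SAM 20 uM then reacted for 2 h.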
Tau fibril ThT – tau fibrillization inhibition (ThT binding). recombinant tau K18 P301L, heparin-induced fibrillization, ThT fluorescence. Potency, µM (series often up to 57.4 µM), without a hit: at the top dose activity, negative = inhibition, hits mostly inhibitors. 270,000 tested, 2.1% active; further: potency means the concentration at half of the fitted maximal effect; nearly all actives have a fitted effect of over 55% in size
Target sequence (P10636 561-689 P618L limits assumed): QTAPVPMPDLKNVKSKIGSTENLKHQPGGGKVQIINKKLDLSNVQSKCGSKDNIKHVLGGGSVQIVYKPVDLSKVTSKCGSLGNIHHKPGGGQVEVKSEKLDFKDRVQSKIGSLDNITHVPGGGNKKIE
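Heparin-induced fibrillization of the P301L-mutant K18 repeat-domain fragment of human tau was followed by ThT binding in quantitative high-throughput format.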
Tau FP inhib – inhibitors of human tau fibril formation; K18 P301L tau heparin fibrillization, Alexa594 FP, 6 h; Potency, µM (series often up to 57.7 µM), for inactives: at the top dose activity, negative = inhibition, hits mostly inhibitors; 280,000 tested, 0.39% active; AID 1468; further: potency means the concentration at half of the fitted maximal effect; nearly all actives have a fitted effect of over 55% in size
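Compound effects on tau fibrillization are measured by Alexa 594 fluorescence polarization (ex 555, em 632 nm). K18 P301L tau is used at 15 uM with 0.24 uM labeled tracer, and 20 uM heparin induces aggregation over 6 hr at 37 C.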
Sfp PPTase inh – Sfp phosphopantetheinyl transferase inhibition; Q9F4F7; Biochemical Sfp PPTase activity, qHTS; Potency, µM, inactives show largest response in the series, negative = inhibition, most hits filed as inhibitors; 310,000 tested, 3.5% active; AID 1490;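 further: the enzyme is Sfp with the accession as filed and its product quenches rhodamine fluorescence; potency means the concentration at half of the fitted maximal effect; 0% = enzyme reaction without inhibitor and -100% = no enzyme wells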
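Compounds were incubated with enzyme (final 15 nM) for 15 min at room temperature before substrate addition started the reaction. Fluorescence at 525 nm excitation, 598 nm emission was recorded immediately and after 30 minutes.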
Coupling enz – counter-screen for Giardia aldolase inhibitors: coupling enzyme system; AID 2472; activity change, negative = inhibition, % at 58.2 µM, hits read low; 290,000 tested, 0.67% active; coupling enzyme system counterscreen, AmpLite Red fluorescence; in the data active means activity change below about -30%
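Compounds tested against the coupling enzymes alone at 57.5 uM final; readout was AmpLite Red fluorescence (525/598 nm) after 20 min at RT.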
Tau fluor cs – counter-screen for tau fibril formation inhibitors; Potency, µM (titrated, usually from 57.7 µM), for inactives: at the top dose activity change, negative = decrease; AID 1463; 280,000 tested, 0.93% active; tau K18 P301L Alexa594 fluorescence, heparin fibrillization; further: potency means the concentration at half of the fitted maximal effect; nearly all actives have a fitted effect of over 55% in size
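Human tau K18 P301L (15 uM unlabeled, 0.24 uM Alexa 594-labeled) in 100 mM sodium acetate pH 7 with 20 uM heparin, 6 hr at 37 C. ThT 30 uM added, 1 hr ambient; Alexa 594 FP and total fluorescence read at 555/632 nm.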
* marks the source's active call; other numbers are inactive results; [ ] = another dose, or the depositor's remark. Unless noted, the call rests on the fitted dose curve; in most records, active means well fitted curve in the direction sought with a large enough effect; inconclusive means small, poorly fitted or top-dose-only effect, or another doubt; inactive means no such curve, though single readings can be large; an effect the other way counts as inactive or inconclusive. Unless noted, on the % scale 0 is the no-effect control and ±100 the full control effect.

For C=CCn1c(-c2cc(OC)c(OC)c(OC)c2)n[nH]c1=S the results were G9a block inconclusive, Tau fibril ThT 0%, Tau FP inhib -4%, Sfp PPTase inh inconclusive, Coupling enz 1 and Tau fluor cs -3%.
Screening COc1ccc(/C=C2\SC(=S)N(CC(=O)OCC(=O)Nc3ccc(C)cc3Cl)C2=O)cc1 returned G9a block 14µM*, Tau fibril ThT inconclusive, Tau FP inhib inconclusive, Sfp PPTase inh -24%, Coupling enz 1 and Tau fluor cs -19%.
For CCOc1ncccc1C(=O)OC(C)C(=O)NC(=O)NC1CCCCC1 (centres undefined) the results were G9a block 1%, Tau fibril ThT -10%, Tau FP inhib 1%, Sfp PPTase inh -6%, Coupling enz 3 and Tau fluor cs -12%.
For CCOc1cc(C)c(C(C)C)cc1S(=O)(=O)n1ccnc1CC the results were G9a block 16%[59 µM], Tau fibril ThT -15%, Tau FP inhib inconclusive and Tau fluor cs -12%.
`CCOc1cc(/C=C2\SC(=O)N(CC(=O)Nc3ccccc3F)C2=O)cc([N+](=O)[O-])c1O` gave G9a block 16µM*, Tau fibril ThT 7.9µM*, Tau FP inhib 5%, Sfp PPTase inh -16%, Coupling enz 15 and Tau fluor cs inconclusive.
Screening CCNC(=O)CSc1nc2ccccc2c(=O)n1OC returned G9a block 79µM*, Tau fibril ThT -2%, Tau FP inhib -1%, Sfp PPTase inh -2%, Coupling enz 4 and Tau fluor cs -5%.
`CC(=O)c1c(C)cc(C)c(CSc2ccccn2)c1C` gave Sfp PPTase inh -8% and Coupling enz 1.
For S=c1[nH]nc(CCc2ccc(Cl)cc2)o1 the results were G9a block 7.1µM*, Tau fibril ThT -5%, Tau FP inhib 6%, Sfp PPTase inh -6%, Coupling enz 7 and Tau fluor cs -1%.
COc1ccc(/C=N/NC(=O)C2c3ccccc3-c3ccccc32)cc1 was read as G9a block 45µM*, Tau fibril ThT -8%, Tau FP inhib -13%, Sfp PPTase inh 6%, Coupling enz 0 and Tau fluor cs -4%.
For COc1ccc(CCNC(=O)C(C)n2c(=O)cc(-c3ccccc3)c3c(C)nn(C)c32)cc1OC (centres undefined) the results were G9a block -1%[59 µM], Tau fibril ThT -7%, Tau FP inhib -3% and Tau fluor cs -7%.
For Cc1cc2nc3c(=O)n(C4CCCCC4)c(=O)[nH]c3nc2cc1N the results were G9a block 1.3µM*, Tau fibril ThT 5%, Tau FP inhib -9%, Sfp PPTase inh 2%, Coupling enz 2 and Tau fluor cs 1%.
For COc1ccc(NCc2ccccc2[N+](=O)[O-])cc1OC the results were G9a block 11µM*, Tau fibril ThT inconclusive, Tau FP inhib 1%, Sfp PPTase inh -5%, Coupling enz -40* and Tau fluor cs -30%.
Cc1cccc(NC(=O)CN2CCN(CC(=O)Nc3cccc(C)c3)CC2)c1 was read as G9a block 50µM*, Tau fibril ThT -3%, Tau FP inhib -13%, Sfp PPTase inh 20%, Coupling enz 0 and Tau fluor cs -7%.
Screening COc1ccc(-c2nc3sc(CCNC(=O)c4cc(OC)c(OC)c(OC)c4)c(C)n3n2)cc1 returned G9a block 2%[59 µM], Tau fibril ThT -19%, Tau FP inhib 9% and Tau fluor cs -18%.
Screening CCOC(=O)c1cnc2oc3ccccc3n2c1=O returned Sfp PPTase inh 9% and Coupling enz -1.
Screening Cc1nc2sc(C(c3ccccc3)N3CCC(O)CC3)c(O)n2n1 (centres undefined) returned G9a block 0%, Tau fibril ThT -9%, Tau FP inhib -5%, Sfp PPTase inh 22%, Coupling enz 0 and Tau fluor cs -8%.
For COc1ccc(/C=C2/CCOC2=O)cc1 the results were G9a block 24%[59 µM], Tau fibril ThT inconclusive, Tau FP inhib -11%, Sfp PPTase inh 5%, Coupling enz 2 and Tau fluor cs -20%.
Cc1nn2c(=O)cc(COC(=O)c3ccc(NC(=O)c4ccc(C(C)(C)C)cc4)cc3)nc2s1 was read as G9a block -5%[59 µM], Tau fibril ThT -5%, Tau FP inhib -2% and Tau fluor cs -17%.
`Cc1cc(-c2ccccc2)nc(-c2ccccc2)c1C` gave G9a block inconclusive, Tau fibril ThT 3.2µM*, Tau FP inhib 12%, Sfp PPTase inh -5%, Coupling enz -7 and Tau fluor cs -25%.
`CSC(=Nc1ccc(Cl)cc1)N[n+]1ccccc1` gave G9a block 2µM*, Tau fibril ThT -2%, Tau FP inhib -6%, Sfp PPTase inh -4%, Coupling enz -3 and Tau fluor cs -2%.
Cc1c(C=O)c2ccccc2n1CC(=O)NC(C)c1ccccc1 (centres undefined) was read as G9a block -6%[59 µM], Tau fibril ThT -5%, Tau FP inhib -8%, Sfp PPTase inh 14%, Coupling enz 0 and Tau fluor cs -1%.
Screening CCN1CCN(C(c2ccc(SC)cc2)c2c(O)cc(C)n(CCOC)c2=O)CC1 (centres undefined) returned G9a block inconclusive, Tau fibril ThT -9%, Tau FP inhib inconclusive and Tau fluor cs 3%.
`Nc1nc(SCc2ccccc2)ns1` gave G9a block 4µM*, Tau fibril ThT -10%, Tau FP inhib -13%, Sfp PPTase inh inconclusive, Coupling enz 2 and Tau fluor cs -4%.
COC(=O)CNC(c1ccccc1)c1cc(Br)ccc1NC(=O)CNC(=O)OCc1ccccc1 (centres undefined) was read as G9a block 5%[59 µM], Tau fibril ThT -15%, Tau FP inhib 4%, Sfp PPTase inh 2%, Coupling enz -1 and Tau fluor cs -15%.
`Cc1ccccc1C1C(C#N)=C2N=C(N)c3c(sc4c3CCCCC4)N2C2=C1C(=O)CCC2` (centres undefined) gave G9a block inconclusive, Tau fibril ThT inconclusive, Tau FP inhib 5%, Sfp PPTase inh 50µM*, Coupling enz 0 and Tau fluor cs -20%.
Screening CCCC1Nc2ccc(C(=O)O)cc2C2C=CCC12 (centres undefined) returned G9a block inconclusive, Tau fibril ThT 22µM*, Tau FP inhib inconclusive, Sfp PPTase inh inconclusive, Coupling enz -3 and Tau fluor cs inconclusive.
COc1ccccc1N1CCN(C(=O)c2cc3c(=O)n(Cc4cccnc4)ccc3nc2C)CC1 was read as G9a block 10%[59 µM], Tau fibril ThT 11%, Tau FP inhib 4% and Tau fluor cs 9%.
For c1ccc(SCc2nc3ccccc3s2)nc1 the results were G9a block 35µM*, Sfp PPTase inh inconclusive and Coupling enz 0.
Screening COC1CCCCC1Nc1cc(C)ccc1C (centres undefined) returned G9a block 20µM*, Tau fibril ThT -13%, Tau FP inhib -4%, Sfp PPTase inh 18µM*, Coupling enz -5 and Tau fluor cs -3%.
`COc1c(OC(C)=O)ccc(/C=C/c2ccc3cccc(OC)c3n2)c1[N+](=O)[O-]` gave G9a block inconclusive, Tau fibril ThT 8.9µM*, Tau FP inhib -1%, Sfp PPTase inh -3%, Coupling enz -1 and Tau fluor cs inconclusive.

From PubChem
